“And” between values parts separate entries of the source, which are not always exact repeats. Equal entries are not always repeated. Records with an inconclusive call do not appear. Where a call stands in place of a potency, no number is given. Unmarked numbers belong to inactive results. The source made the active and inactive calls. Calls come from the whole dose curve; as a rule, active = well fitted curve in the direction sought with a large enough effect; inconclusive = small, poorly fitted or top-dose-only effect, or another doubt; inactive = no such curve, though single readings can be large; an effect the other way counts as inactive or inconclusive.
Experiments:
[1] = Viability qHTS for spleen associated tyrosine kinase inhibitor (SYKi) naive MV4-11 cells (AID 1963823); note: nearly all actives have a fitted effect of over 40% in size
Outline: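 qHTS, SYK inhibitor-naive MV4-11; 500 cells/well; 72 hr compound exposure, 37 C; CellTiter-Glo added, 10 min RT; luminescence read.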

[2] = Viability qHTS for spleen associated tyrosine kinase inhibitor (SYKi) drug resistant MV4-11 cells (AID 1963824); note: nearly all actives have a fitted effect of over 35% in size
Outline: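 CellTiter-Glo luminescence, read 10 min after reagent addition, reports viability after a 72 hr compound exposure. Cells are an MV4-11 line made resistant to SYK inhibition, seeded at 500 per well onto compound-containing plates.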

[3] = Quantitative highthroughput screen to assess conditional lethalithy of NOMO1 cells grown in RPMI1640 with untreated serum (RPMI+s) (AID 1963876); note: nearly all actives have a fitted effect of over 35% in size
Outline: (§1)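 Each medium arm—HPLM with 10% dialyzed FBS, or RPMI1640 with 5 mM glucose and 10% untreated or dialyzed FBS—was screened against an 11-point, 3-fold compound titration for 48 h at 37 °C, with CellTiter-Glo luminescence as endpoint.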

[4] = Quantitative highthroughput screen to assess conditional lethalithy of NOMO1 cells grown in RPMI1640 with dialyzed fetal bovine serum (RPMI+ds) (AID 1963877); note: nearly all actives have a fitted effect of over 30% in size; for Viability: series mostly up to about 46 µM
Outline: as §1

[5] = Quantitative highthroughput screen to assess conditional lethalithy of NOMO1 cells grown in Human Plasma-Like Medium with dialyzed fetal bovine serum (HPLM+ds) (AID 1963878); note: nearly all actives have a fitted effect of over 35% in size
Outline: as §1

[6] = Quantitative highthroughput screen to assess conditional lethalithy of P12 Ichikawa cells grown in Human Plasma-Like Medium with dialyzed fetal bovine serum (HPLM+ds) (AID 1963879); conditions: Potency: viability; note: nearly all actives have a fitted effect of over 35% in size; for Viability: series mostly up to about 46 µM
Outline: as §1

[7] = Quantitative highthroughput screen to assess conditional lethalithy of P12 Ichikawa cells grown in RPMI1640 with dialyzed fetal bovine serum (RPMI+ds) (AID 1963880); conditions: Potency: P12-Ichikawa viability; note: nearly all actives have a fitted effect of over 35% in size
Outline: as §1

[8] = Quantitative highthroughput screen to assess conditional lethalithy of P12 Ichikawa cells grown in RPMI1640 with untreated serum (RPMI+s) (AID 1963881); conditions: Potency: viability; note: nearly all actives have a fitted effect of over 35% in size; for Viability: series mostly up to about 46 µM
Outline: as §1

[9] = Quantitative highthroughput screen to assess conditional lethalithy of SEM cells grown in Human Plasma-Like Medium with dialyzed fetal bovine serum (HPLM+ds) (AID 1963882); note: nearly all actives have a fitted effect of over 35% in size; for Viability: series mostly up to about 46 µM
Outline: as §1

[10] = Quantitative highthroughput screen to assess conditional lethalithy of SEM cells grown in RPMI1640 with unreated serum (RPMI+s) (AID 1963883); note: nearly all actives have a fitted effect of over 35% in size
Outline: as §1

[11] = Quantitative highthroughput screen to assess conditional lethalithy of SEM cells grown in RPMI1640 with dialyzed fetal bovine serum (RPMI+ds) (AID 1963884); note: nearly all actives have a fitted effect of over 35% in size; for Viability: series mostly up to about 46 µM
Outline: as §1

[12] = Cellular viability qHTS for adrenocortical cancer (ACC) cell line SW-13 (AID 1963989); conditions: SW-13 ACC cells viability, CellTiter-Glo, 48 h; activity (max response): stronger effect = lower value; note: nearly all actives have a fitted effect of over 65% in size;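 for activity (max response): cells grown in serum-free medium with ITS supplement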
Outline: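 SW-13 cells in ITS-supplemented serum-free DMEM were plated overnight, then exposed for 48 h at 37C to compound titrations (up to 46 uM final). Viability was read by CellTiter-Glo luminescence; four-parameter logistic fits gave IC50 and efficacy.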

[13] = Cellular viability qHTS for adrenocortical cancer (ACC) cell line NCI-H295R (AID 1963990); note: nearly all actives have a fitted effect of over 60% in size
Outline: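 Luminescent ATP read-out (CellTiter-Glo, 20 min RT) after 48 h drug exposure of NCI-H295R cells; a titration up to 46 uM final. Data normalized to doxorubicin (100% inhibition) and DMSO (0%); 4-parameter fit gives IC50, max response.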
Potency is the fitted concentration of half-maximal effect.

## C=C1C(=O)OC(CCCCCCCC)C1C(=O)O (stereo not drawn)
[1]
  Potency: inactive
[2]
  Potency: inactive
[3]
  Potency: inactive
[4]
  Potency: inactive
[5]
  Potency: inactive
[6]
  Potency: inactive
[7]
  Potency: inactive
[8]
  Potency: inactive
[9]
  Potency: inactive
[10]
  Potency: inactive
[11]
  Potency: inactive
[12]
  activity (max response): -7.15%

## CC(=O)NC(C)c1ccc(Oc2ccc(OC(C)C)cc2)cc1 (stereo not drawn)
[1]
  Potency: 10.8 µM (active)
[2]
  Potency: 10.8 µM (active)
[3]
  Potency: inactive
[4]
  Potency: inactive
[5]
  Potency: inactive
[6]
  Potency: inactive
[7]
  Potency: inactive
[8]
  Potency: inactive
[9]
  Potency: inactive
[10]
  Potency: inactive
[11]
  Potency: inactive

## CN1CC[C@@H](c2c(O)cc(O)c3c(=O)cc(-c4ccccc4Cl)oc23)[C@@H](O)C1
[1]
  Potency: 0.525 µM (active)
[2]
  Potency: 0.296 µM (active)
[3]
  Potency: 0.469 µM (active)
[4]
  Potency: 0.418 µM (active)
[5]
  Potency: 0.264 µM (active)
[6]
  Potency: 0.743 µM (active)
[7]
  Potency: 0.59 µM (active)
[8]
  Potency: 0.662 µM (active)
[9]
  Potency: 0.372 µM (active)
[10]
  Potency: 0.418 µM (active)
[11]
  Potency: 0.469 µM (active)
[12]
  Potency: 2.24 µM (active)
[13]
  Potency: 1.26 µM (active)

## C=CC(=O)Nc1ccc2ncnc(Nc3ccc(OCc4cccc(F)c4)c(Cl)c3)c2c1
[1]
  Potency: 5.8 µM (active) and 5.9 µM (active)
[2]
  Potency: 2.31 µM (active) and 4.68 µM (active)
[3]
  Potency: 2.64 µM (active)
[4]
  Potency: 3.32 µM (active)
[5]
  Potency: 2.35 µM (active)
[6]
  Potency: 7.43 µM (active)
[7]
  Potency: 7.43 µM (active)
[8]
  Potency: 7.43 µM (active)
[9]
  Potency: 7.43 µM (active)
[10]
  Potency: 7.43 µM (active)
[11]
  Potency: 8.33 µM (active)
[12]
  Potency: 0.631 µM (active)

## CN(C)c1ccc(Nc2nc(N)n(C(=O)c3c(F)cccc3F)n2)cc1
[1]
  Potency: 3.66 µM (active)
[2]
  Potency: 4.17 µM (active)
[3]
  Potency: inactive
[4]
  Potency: 11.8 µM (active)

## Cc1ncc([N+](=O)[O-])n1C[C@H](O)CN1CCOCC1
[1]
  Potency: inactive
[2]
  Potency: inactive

## Cc1cc(O)c(C(C)C)cc1O[C@@H]1O[C@H](CO)[C@@H](O)[C@H](O)[C@H]1O
[1]
  Potency: inactive
[2]
  Potency: inactive

## CC(=O)Oc1ccccc1C(=O)O
[1]
  Potency: inactive
[2]
  Potency: inactive
[3]
  Potency: inactive
[4]
  Potency: inactive
[5]
  Potency: inactive
[6]
  Potency: inactive
[7]
  Potency: inactive
[8]
  Potency: inactive
[9]
  Potency: inactive
[10]
  Potency: inactive
[11]
  Potency: inactive
[12]
  activity (max response): 9.69% and -6.24%
[13]
  Potency: inactive

## CN1CC(=O)NC1=NC(=O)Nc1cccc(Cl)c1
[1]
  Potency: inactive
[2]
  Potency: inactive
[3]
  Potency: inactive
[4]
  Potency: inactive
[5]
  Potency: inactive
[6]
  Potency: inactive
[7]
  Potency: inactive
[8]
  Potency: inactive
[9]
  Potency: inactive
[10]
  Potency: inactive
[11]
  Potency: inactive
[12]
  activity (max response): -5.87%
[13]
  Potency: inactive

## COc1ccccc1OCCNCC(O)COc1cccc2[nH]c3ccccc3c12 (stereo not drawn)
[1]
  Potency: 13.3 µM (active)
[2]
  Potency: 11.9 µM (active)
[3]
  Potency: inactive
[4]
  Potency: inactive
[5]
  Potency: inactive
[6]
  Potency: inactive
[7]
  Potency: inactive
[8]
  Potency: inactive
[9]
  Potency: inactive
[10]
  Potency: inactive
[11]
  Potency: inactive

## COc1ccc(Cn2ccc3ccc(C(=O)NO)cc32)cc1
[1]
  Potency: 14.8 µM (active)
[2]
  Potency: 20.6 µM (active) and 18.6 µM (active)
[3]
  Potency: inactive

## CC1CCCCN1CCCOC(=O)c1ccc(OC2CCCCC2)cc1 (stereo not drawn)
[1]
  Potency: 8.41 µM (active)
[2]
  Potency: 13.3 µM (active)

## CC[C@H](C)[C@@H]1NC(=O)[C@H](Cc2ccc(OC)cc2)NC(=O)CCCSC[C@@H](C(=O)N2CCC[C@H]2C(=O)N[C@@H](CC(C)C)C(=O)NCC(N)=O)NC(=O)[C@H](CC(N)=O)NC(=O)[C@H](CCC(N)=O)NC1=O
[1]
  Potency: inactive
[2]
  Potency: inactive

## COc1nc(C)cnc1NS(=O)(=O)c1cccnc1-c1ccc(-c2nnco2)cc1
[1]
  Potency: inactive
[2]
  Potency: inactive
[3]
  Potency: inactive
[4]
  Potency: inactive
[5]
  Potency: inactive
[6]
  Potency: inactive
[7]
  Potency: inactive
[8]
  Potency: inactive
[9]
  Potency: inactive
[10]
  Potency: inactive
[11]
  Potency: inactive
[12]
  activity (max response): 3.93%

## CC1OC(OC2C(OC3C(O[C@H]4CC[C@@]5(C)C(CC[C@]6(C)C5CC=C5C7CC(C)(C)CC(O)[C@]7(C)CC[C@]56C)C4(C)C)OC(C(=O)O)C(O)C3O)OCC(O)C2O)C(O)C(O)C1O (stereo partly drawn)
[1]
  viability (% of control): 90.6% [at 9.25 µM]
[2]
  viability, % of control: 94.4% [at 9.25 µM]

## C=C(C)C1CCC2(C(=O)O[C@@H]3O[C@H](CO[C@@H]4O[C@H](CO)[C@@H](O)[C@H](O)[C@H]4O)[C@@H](O)[C@H](O[C@@H]4O[C@@H](C)[C@H](O)[C@@H](O)[C@H]4O)[C@H]3O)CCC3(C(=O)O)C(CCC4C5(C)CCC(O)C(C)(C)C5CCC43C)C12 (stereo partly drawn)
[1]
  viability (% of control): 84.2% [at 9.25 µM]
[2]
  viability, % of control: 114% [at 9.25 µM]

## NS(=O)(=O)c1cc2c(cc1Cl)NC=NS2(=O)=O
[1]
  Potency: inactive
[2]
  Potency: inactive
[3]
  Potency: inactive
[4]
  Potency: inactive
[5]
  Potency: inactive
[6]
  Potency: inactive
[7]
  Potency: inactive
[8]
  Potency: inactive
[9]
  Potency: inactive
[10]
  Potency: inactive
[11]
  Potency: inactive
[12]
  activity (max response): 2.09% and 0.632%

## CC1=CC(=O)[C@]2(O[C@@H]3O[C@@H](C)[C@H](O)[C@@H](O)[C@H]3OC(=O)/C=C/c3ccccc3)C=CO[C@@H](O[C@@H]3O[C@H](CO)[C@@H](O)[C@H](O)[C@H]3O)[C@H]12
[1]
  Potency: inactive
[2]
  Potency: inactive

## CCOc1cc2c(c(F)c1OCC)C(=N)N(CC(=O)c1cc(N3CCOCC3)c(OC)c(C(C)(C)C)c1)C2
[1]
  Potency: 9.2 µM (active)
[2]
  Potency: 18.4 µM (active) and 4.68 µM (active)
[3]
  Potency: inactive
[4]
  Potency: inactive
[5]
  Potency: inactive
[6]
  Potency: inactive
[7]
  Potency: inactive
[8]
  Potency: inactive
